Screening results: PubChem BioAssay, Buhrlage Lab, Dana-Farber Cancer Institute and Novartis Institutes for BioMedical Research (Cambridge, Mass)
Only some compounds are listed: those with a hit (about 13% of all), similar ones and a draw of the others.
USP17 inh: blocks human USP17 ubiquitin-rhodamine cleavage | A8MUK1 | purified USP17, Ub-rhodamine cleavage fluorescence, 3 h | inhibition, % at 50 µM | 47,000 compounds, 6.5% hits | AID 1645855
USP30 block: blocks human USP30 ubiquitin-rhodamine cleavage | Q70CQ3 | purified USP30, Ub-rhodamine cleavage fluorescence | inhibition, % at 25 µM | 47,000 compounds, 5.3% hits | AID 1645860
USP28 block: inhibitors of human USP28 deubiquitinase | purified USP28, Ub-rhodamine cleavage fluorescence, 30 min | inhibition, % at 25 µM | 47,000 compounds, 3% hits | AID 1645857
USP10 block: blocks human USP10 ubiquitin-rhodamine cleavage | Q14694 | purified USP10, Ub-rhodamine fluorescence, 60 min | inhibition, % at 20 µM | 47,000 compounds, 1.1% hits | AID 1645856
USP8 inh: blocks human USP8 ubiquitin-rhodamine cleavage; AID 1645853; inhibition, % at 20 µM; 47,000 compounds, 4.2% hits; purified USP8, Ub-rhodamine cleavage fluorescence, 30 min
Active calls of the source: *. No stated cut-off is given here; in the data, active means inhibition above about 30%; inactive means the rest.

Results for CC(=O)Nc1ccc(C(=O)NCc2ccccc2F)c(N2CCCCC2)c1 ?
USP17 inh: -16.7; USP30 block: -17.9; USP28 block: 36.9*; USP10 block: -0.4; USP8 inh: -17.3

Results for CCCOc1ccc(/C(O)=C2\C(=O)C(=O)N(CCN(C)C)C2c2ccco2)cc1 (stereo unspecified) ?
USP17 inh: -16.7; USP30 block: -18.6; USP28 block: -9.7; USP10 block: -2.9; USP8 inh: -9.1

What do the screens show for `N#Cc1cccc(NC(=O)/C=C/c2cccc3ccccc23)c1`?
USP17 inh: 34.5*; USP30 block: -14.8; USP28 block: 4.1; USP10 block: -3.3; USP8 inh: 28.8

What do the screens show for `CC(Nc1ccccc1)c1nc2scc(-c3ccccc3)c2c(=O)[nH]1` (stereo unspecified)?
USP17 inh: 14.6; USP30 block: 1.1; USP28 block: -7.5; USP10 block: 2.4; USP8 inh: 0.2

Results for CCOc1ccc(-c2cc3c(=O)n(CC(=O)Nc4ccccc4OC)ccn3n2)cc1 ?
USP17 inh: 1.6; USP30 block: 6.3; USP28 block: -1.4; USP10 block: 0.4; USP8 inh: -1.5

What do the screens show for `Nc1ccc(F)c(NS(=O)(=O)c2ccccc2)c1`?
USP17 inh: 57.7*; USP30 block: -74.0; USP28 block: 41.0*; USP10 block: -1.8; USP8 inh: 72.2*

Results for Cc1ccc(S(=O)(=O)CC(=O)Nc2ccc(-c3nc4ccccc4s3)c(O)c2)cc1 ?
USP17 inh: -23.1; USP30 block: -57.6; USP28 block: 0.0; USP10 block: 27.0; USP8 inh: 80.0*

What do the screens show for `O=C1C(CO)=C[C@H](O)[C@H]2O[C@@H]12`?
USP17 inh: -3.0; USP30 block: -21.0; USP28 block: 0.6; USP10 block: 1.2; USP8 inh: -4.7

Results for CN(C(=O)Cc1csc(-c2ccccc2)n1)C(c1ccccc1)c1ccccc1 ?
USP17 inh: 7.1; USP30 block: 23.9; USP28 block: 10.1; USP10 block: 7.2; USP8 inh: 11.2

What do the screens show for `O=C(Nc1nnc2n1CCCS2)c1cc2ccccc2o1`?
USP17 inh: -21.1; USP30 block: 14.1; USP28 block: 50.8*; USP10 block: 0.5; USP8 inh: -185.4

How did Cc1cc(-c2cccc(C(=O)O)c2)nc(C2CCCN(S(C)(=O)=O)C2)n1 (stereo unspecified) do in these assays?
USP17 inh: 4.6; USP30 block: 24.6; USP28 block: 10.0; USP10 block: 1.9; USP8 inh: 19.8

Results for COc1ccc([N+](=O)[O-])cc1NC(=O)COC(=O)C1CCCN1S(=O)(=O)c1ccc(Cl)cc1 (stereo unspecified) ?
USP17 inh: 0.2; USP30 block: 34.6*; USP28 block: 3.9; USP10 block: 6.2; USP8 inh: -18.9

Results for Cc1cc(Nc2ccc(C(=O)N3CCC(C)CC3)cc2)n2nc(-c3cccnc3)nc2n1 ?
USP17 inh: -0.9; USP30 block: 17.6; USP28 block: 6.0; USP10 block: 1.2; USP8 inh: 0.0

How did CCn1ccc2c(cc(C(=O)Nc3ccccc3F)n2C)c1=O do in these assays?
USP17 inh: -0.1; USP30 block: -5.5; USP28 block: 74.1*; USP10 block: -0.3; USP8 inh: -42.7

Results for Cc1ccc(C2=NC3(CCN(C(=O)Cc4ccc(F)cc4)CC3)NC2=O)cc1 ?
USP17 inh: -17.3; USP30 block: -12.6; USP28 block: -17.0; USP10 block: -1.6; USP8 inh: -9.5

How did O=C(COc1ccc(Cl)cc1)Nc1noc(-c2ccccc2)n1 do in these assays?
USP17 inh: 4.2; USP30 block: 69.0*; USP28 block: 57.9*; USP10 block: 49.7*; USP8 inh: 88.0*

What do the screens show for `CC(C)CCNC(=O)c1cnn2c(C(F)(F)F)cc(-c3ccccc3)nc12`?
USP17 inh: -1.1; USP30 block: -2.7; USP28 block: -8.6; USP10 block: 8.9; USP8 inh: -24.5

Results for COc1ccc(-c2cc3c(=O)n(CC(=O)NCCCN4CCCC4)ncn3n2)cc1 ?
USP17 inh: 60.3*; USP30 block: 46.7*; USP28 block: 9.6; USP10 block: -8.3; USP8 inh: -1.3

Results for Cc1[nH]nc(C(F)(F)F)c1N ?
USP17 inh: 0.6; USP30 block: -0.2; USP28 block: -6.8; USP10 block: -0.1; USP8 inh: 0.1

What do the screens show for `O=S(=O)(c1cccc(Cl)c1)N1CCN(c2cnn3cnnc3c2)CC1`?
USP17 inh: 43.3*; USP30 block: 9.1; USP28 block: 9.9; USP10 block: 0.9; USP8 inh: -9.7

Results for NC(=O)N1CCCCCC1C1CCN(c2ncnc3ccsc23)CC1 (stereo unspecified) ?
USP17 inh: 23.6; USP30 block: 32.0*; USP28 block: 15.3; USP10 block: 1.2; USP8 inh: 1.7

Results for COc1ccc(CCn2c(=O)[nH]c3cc(C(=O)NCc4ccco4)ccc3c2=O)cc1OC ?
USP17 inh: -10.8; USP30 block: 7.4; USP28 block: -0.6; USP10 block: 24.0; USP8 inh: 42.3*

What do the screens show for `CN(C)C(CNC(=O)c1ccc2ccccc2n1)c1ccccc1` (stereo unspecified)?
USP17 inh: -0.5; USP30 block: -6.8; USP28 block: -6.0; USP10 block: -0.8; USP8 inh: 0.4

What do the screens show for `Cc1ccc(N(CC(=O)N2c3ccccc3CC2C)S(=O)(=O)c2ccc(Cl)c([N+](=O)[O-])c2)c(C)c1` (stereo unspecified)?
USP17 inh: -4.7; USP30 block: -13.1; USP28 block: -4.1; USP10 block: 2.8; USP8 inh: -14.7

Results for Cc1ccc(NC(=O)c2ccccc2NC(=O)COc2cc(C)cc(C)c2)cc1 ?
USP17 inh: 0.0; USP30 block: -33.9; USP28 block: -2.3; USP10 block: 6.3; USP8 inh: 7.3

Results for CCC1Oc2ccccc2C(=O)N(Cc2ccccc2Cl)C1=O (stereo unspecified) ?
USP17 inh: 14.6; USP30 block: 24.2; USP28 block: 16.9; USP10 block: 4.1; USP8 inh: 22.4

Results for COc1cccc(C(CNC(=O)c2cccc3ccccc23)N2CCOCC2)c1 (stereo unspecified) ?
USP17 inh: -20.5; USP30 block: -15.7; USP28 block: -12.9; USP10 block: -1.8; USP8 inh: -13.2

What do the screens show for `Cc1sc2ncnc(NS(=O)(=O)c3ccc(Cl)cc3)c2c1C`?
USP17 inh: 6.7; USP30 block: -32.3; USP28 block: -1.8; USP10 block: -5.2; USP8 inh: 11.0

What do the screens show for `CCCCCC(=O)N1c2ccccc2NC2=C(C(=O)CC(c3ccco3)C2)C1c1cc(OC)c(OC)c(OC)c1` (stereo unspecified)?
USP17 inh: 34.3*; USP30 block: -40.2; USP28 block: 0.5; USP10 block: 5.2; USP8 inh: 25.1

Results for CN(C(=O)Cn1c(=O)n(CCC(=O)NCc2ccc3c(c2)OCO3)c(=O)c2ccccc21)C1CCCCC1 ?
USP17 inh: 0.0; USP30 block: 30.3*; USP28 block: 11.6; USP10 block: -0.6; USP8 inh: 15.7

How did Cc1cc(N2C(=O)c3oc4ccc(F)cc4c(=O)c3C2c2cccc(OCc3ccccc3Cl)c2)no1 (stereo unspecified) do in these assays?
USP17 inh: -4.3; USP30 block: 6.5; USP28 block: -1.5; USP10 block: 4.6; USP8 inh: 31.4*
